From PubChem BioAssay
A selection: hits, their analogues and other compounds. The true share with any hit is near 8.8%.
KB-V1 cytotox = KB-V1 MDR subline cytotoxicity; KB-V1 MDR cells viability, CellTiter-Glo, 72 h; Potency, µM (doses to about 46.1 µM), usual class: cytotoxic; actives 3.4% (n = 400,000); AID 1347076; also: potency is read from the fitted curve at half-maximal effect; nearly all actives have a fitted effect of over 60% in size
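Compound-treated KB-V1 multidrug-resistant cells, 72 h, 37 degrees C; viability by CellTiter-Glo. Fitted qHTS curves give the values.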
HT1080NT lethal = kills 2HG-producing HT-1080-NT fibrosarcoma cells | HT-1080-NT fibrosarcoma viability, CellTiter-Glo ATP luminescence, 48 h | Potency, µM (top dose mostly 46.1 µM), without a hit: at the highest dose activity, negative = less viability, actives largely listed as cytotoxic | actives 1.6% (n = 360,000);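 also: NT is the 2HG producing partner of a matched IDH1 knockdown line; potency is read from the fitted curve at half-maximal effect; 0% = DMSO-treated cells and -100% = media-only wells without cells; nearly all actives have a fitted effect of over 55% in size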
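Compounds were tested in concentration-response format on HT-1080-NT cells for 48 hours at 37 degrees C. Cell viability came from CellTiter-Glo luminescence; curves were classified by r2, response magnitude and activity.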
HT1080 IDH1KD tx = toxicity to HT-1080 IDH1 knockdown cells (counter line) | Potency, µM (titrated, usually from 46.1 µM), for the others: at the highest dose activity, negative = toxicity, actives largely listed as cytotoxic | AID 686971 | actives 2% (n = 360,000) | HT-1080 IDH1 knockdown viability, ATP luminescence, 48 h;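 also: potency is read from the fitted curve at half-maximal effect; 0% = DMSO wells and -100% = cell-free medium wells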
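Viability of IDH1-knockdown HT-1080 fibrosarcoma cells was assessed by CellTiter-Glo after 48 h at 37 °C with titrated compound; concentration-effect curves were classified by fit quality and response size.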
IL-1B inflam inh = blocks inflammasome-driven IL-1 beta release; THP-1 LPS/ATP IL-1B secretion, AlphaLISA, 16 h; active compounds read low; activity change, % at 57.5 µM; actives 4.7% (n = 360,000); AID 743279; in the data active = activity change below about -50%; inconclusive = mostly about -30% to -49%
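Secreted IL-1B measured by AlphaLISA bead assay after 16 h compound exposure of THP-1 cells; compounds (final up to 57.5 uM) added 1 h before LPS (250 ng/mL) and ATP (1.25 mM) stimulation; lower signal means less secretion.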
KB-3-1 tox = KB-3-1 parental cell cytotoxicity; KB-3-1 viability, CellTiter-Glo ATP luminescence, 72 h; Potency, µM (top dose mostly 46.1 µM), most hits filed as cytotoxic; actives 1.4% (n = 400,000); AID 1347075; also: potency is read from the fitted curve at half-maximal effect; nearly all actives have a fitted effect of over 60% in size
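Parental KB-3-1 viability, qHTS format: 72 h compound exposure, 37 °C; CellTiter-Glo; media-only wells and DMSO plates as controls; concentration-effect fits on corrected data.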
* = called active by the depositor; i = inactive; ? = inconclusive; . = no result given; ! = not confirmed by another sample. Unless noted, calls follow the shape of the dose curve; as a rule, active = well fitted curve in the direction sought with a large enough effect; inconclusive = small, poorly fitted or top-dose-only effect, or another doubt; inactive = no such curve, though single readings can be large; an effect the other way counts as inactive or inconclusive. Unless noted, % is scaled to controls: 0 for no effect and ±100 for the full control effect.

SMILES	KB-V1 cytotox	HT1080NT lethal	HT1080 IDH1KD tx	IL-1B inflam inh	KB-3-1 tox
CCOc1ccccc1C(=O)Nc1cc2c(cc1N1CCOCC1)n(C)c(=O)n2C	i	.	.	.	i
CCCC(=O)OCCNc1cc(Sc2nccn2C)c2nonc2c1[N+](=O)[O-]	i	?	14.6µM*	-101.1*	?
COC(=O)C1=C(N)Oc2cc(C)n(CC3CCCO3)c(=O)c2C1c1ccccc1OC (stereo not drawn)	i	0.3%	4.5%	-3.6	i
CC(C)NC(=O)C1(C)CCCN1C(=O)c1ccc2c(c1)C(C)(C)CCC2(C)C (stereo not drawn)	i	0.8%	-1.2%	67.0	i
Cc1ccc(Oc2nc3c(c(=O)n(Cc4ccccc4)c(=O)n3C)n2C)cc1C	?	.	.	.	i
COc1ccc(CC(=O)Nc2ccc(S(=O)(=O)N3CCCCC3)cc2)cc1OC	?	-12.8%	-4.2%	-4.0	i
Cn1c(SCc2c(F)cccc2Cl)nc2c(c1=O)SCC2	?	-23.4%	-6.4%	-58.6*	i
O=[N+]([O-])c1ccc(N=Nc2ncc[nH]2)cc1	?	18.4µM*	6.51µM*	-109.6*	?
COC(=O)C1=C(C)N(Cc2ccco2)C(=O)/C1=C\c1ccc([N+](=O)[O-])cc1	?	?	?	-102.1*	?
Cc1ccc(S(=O)(=O)c2cccc(S(=O)(=O)N3CCCC3)c2)cc1S(=O)(=O)N1CCCC1	2.59µM*	?	-27.2%	-14.0	20.6µM*
Nc1nc(CCl)nc(Nc2ccc3ccccc3c2)n1	23.1µM*	2.06µM*	8.2µM*	-98.9*	?
O=C(c1ccc(COc2ccccc2Br)o1)N1N=C(C(F)F)CC1(O)C(F)F (stereo not drawn)	23.1µM*	-0.4%	-4.3%	7.0	i
CCOC(=O)c1c(-c2ccccc2)oc2ccc(OC(C)C(=O)O)cc12 (stereo not drawn)	i	0.0%	-6.4%	-11.4	i
COCCN(C(=O)COC(=O)/C=C/c1cccs1)c1c(N)n(Cc2ccccc2)c(=O)[nH]c1=O	?	8.8%	11.0%	-14.5	i
Cc1c(C(=O)OC2CCCCC2)[nH]c2c1C(=O)CC(c1ccccc1Cl)C2 (stereo not drawn)	?	.	.	.	4.11µM*
N#Cc1ccc(Oc2ccc(NC(=O)C3CC=CCC3C(=O)O)cc2)cc1 (stereo not drawn)	i	1.1%	-8.6%	6.7	i
Cc1ccc(C)c(S(=O)(=O)N2CCN(C(=O)c3n[nH]c(=O)c4ccccc34)CC2)c1	i	-10.6%	-11.1%	-4.3	i
O=C(N/N=C(\c1ccccc1)c1ccccn1)c1ccccc1Cl	?	-15.2%	?	-103.7*	?
O=C(NS(=O)(=O)c1ccc(Cl)cc1)c1ccccc1	i	0.7%	-0.8%	-0.5	i
COc1ccc(CNc2cc(C)ccc2C)c(OC)c1OC	14.6µM*	12.5%	-7.1%	-5.4	i
COc1ccc(CN2CCC2(C)C(=O)Nc2ccc(OC)c(OC)c2)cc1 (stereo not drawn)	?	-0.8%	4.9%	-9.7	i
COCCn1cnc2cc(C)c(C)cc21	i	4.3%	20.1%	17.0	i
Cc1ccccc1C(=O)Nc1ccc(N2CCCC2)cc1	?	-2.7%	1.0%	-55.1*	?
C=CCOC(=O)C1=C(C)NC(SC)=C(C#N)C1c1cccs1 (stereo not drawn)	6.51µM*	9.2µM*	18.4µM*	-12.4	11.6µM*
O=C(NCCN1CCCCC1)c1cc(Cl)ccc1Cl	?	7.6%	7.7%	5.7	i
SMILES	KB-V1 cytotox	HT1080NT lethal	HT1080 IDH1KD tx	IL-1B inflam inh	KB-3-1 tox
O=C(Nc1ccc2nc3n(c(=O)c2c1)CCCC3)c1ccccc1F	i	11.2%	12.0%	-11.2	i
O=C(N/N=C/c1ccc(-c2cccc([N+](=O)[O-])c2)o1)c1ccc([N+](=O)[O-])cc1	?	-3.8%	-11.1%	-50.5*	i
Cc1ccccc1NC(=O)Cn1nnc(S(=O)(=O)c2ccc(C(C)(C)C)cc2)c1N	i	-5.6%	-0.5%	26.2	i
N#C/C(=C/c1ccc(-c2cc([N+](=O)[O-])ccc2Cl)o1)C(N)=O	11.6µM*	?	18.0%	?	i
O=c1[nH]c2ccc(NCc3ccccc3OCc3ccc(Cl)cc3)cc2[nH]1	i	16.4µM*	?	0.0	?
CCOCC(=O)Nc1nc2ccc(OC)cc2s1	i	6.4%	-0.1%	-2.7	i
COc1ccc(-n2ccc(=O)c3c2CCCC3=O)cc1	?	6.5%	8.9%	18.2	i
Cc1ccn2c(NCc3ccccc3)c(-c3cccc(SC4CCCCC4)c3)nc2c1	20.6µM*!	?	?	-79.4*!	?
CCN(CC)CCNCc1cc(Cl)ccc1OCc1ccccc1F	?	23.1µM*	?	-90.3*	i
O=C(Nc1ccc(Nc2ccccc2)cc1)c1ccco1	i	-2.6%	?	-100.1*	i
Cc1ccc(C)c(NC(=S)NCCc2ccc(F)cc2)c1	i	-2.2%	-0.5%	-66.8*	i
Cc1ccc(-c2nnc(SCC(=O)NCCC(C)C)nc2-c2ccc(C)cc2)cc1	i	.	.	.	i
Cc1ccc(SCCC(=O)Nc2ccccc2C(=O)N2CCOCC2)cc1	23.1µM*	-2.1%	-3.2%	29.1	i
Cc1cc(C(=O)NNC(=S)NC2CCCCC2)cs1	i	1.8%	-3.2%	1.6	i
Cc1cccc(NC(=O)Cn2c(=O)n(CC3CCC(C(=O)NCCc4ccccc4)CC3)c(=O)c3ccccc32)c1 (stereo not drawn)	i	.	.	.	i
COc1ccc(CCNC(=O)c2cc(C)nc3c2c(C)nn3-c2ccc(C)cc2)cc1OC	i	.	.	.	?
CCNC(=O)CC1C(=O)N(c2ccc(C)cc2)C(=O)N1CCc1sccc1C (stereo not drawn)	i	-5.7%	-1.7%	10.2	i
CN(CC(=O)Nc1ccccc1Cl)C(=O)COC(=O)c1nc(Cl)c(Cl)c(Cl)c1Cl	i	25.2%	-14.3%	-67.4*	?
C/C(=N/Nc1cc(-c2ccccc2)nc(-c2ccccc2)n1)c1ccc(O)cc1	18.4µM*	-16.2%	?	-105.3*	?
Cc1ccc(S(=O)(=O)N2CCN(c3nc(-n4cccn4)nc4ccccc34)CC2)cc1	.	-27.0%	-21.1%	.	.
CC(C)c1c(C(=O)N/N=C/c2ccc(C(F)(F)F)cc2)nnn1-c1nonc1N	i	?	25.9µM*	18.0	?
CC(=O)Nc1cccc(C(=O)NC2CCCc3c2cnn3-c2cc(C)cc(C)c2)c1 (stereo not drawn)	i	-1.1%	-2.3%	17.1	i
